By inhibition is commonly meant the change of the read-out against control, counted positive when it falls.

The nature of test [1]: inhibitors of TNFa-induced NFkB p65 translocation, primary screen, imaging, HUVEC, MLSMR starter and 10KST1 sets (AID 438;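 active = inhibition above 20% together with a positive visual image hit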;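 note: compound added about 3h40 before a 20 min TNFalpha stimulation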;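 for inhibition: signal is the nuclear over cytoplasmic p65 intensity ratio per well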). As to conditions: HUVEC TNFa-induced p65 nuclear translocation; cell count: measured here: nuclei count (cytotoxicity indicator), at 2.08 µM; inhibition: at 2 µM, stronger effect = higher value, 0% TNFa-plus-vehicle, 100% no-TNFa wells.
Test [2] can be described thus: reduction of polyQ htt aggregates in cells – imaging, exon1htt(103Q)mCFP cells, high-content imaging, primary screen (AID 483;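 active = visual image review flags a hit and inhibition of aggregation exceeds 20%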;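 note: compound exposure lasted 3 days before fixation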;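 for nuclei count: percent of the per-plate median nuclei count of sample wells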). As to conditions: exon1htt(103Q)mCFP cell line, aggregate imaging, at 2 µM; inhibition of aggregation: stronger effect = higher value; nuclei count: measured here: cell count, toxicity.
Test [3] can be described thus: endothelial E-selectin expression blockers – imaging, HUVEC, immunofluorescence, MLSMR starter and 10KST1 sets, primary screen (AID 487;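 active = visually confirmed hit in the image check and inhibition above 20%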;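 for inhibition: signal is fraction of cell area covered by stained E-selectin grains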;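 for nuclei count: 100% = median nuclei count of all wells on the same plate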). As to conditions: HUVEC TNFalpha-induced E-selectin immunofluorescence imaging, at 2 µM; inhibition: stronger effect = higher value; nuclei count: measured here: cell number, toxicity.
Test [4] concerns the target Voltage-gated potassium channel subunit beta-2 (Rattus norvegicus) (UniProt P62483). Briefly: inhibitors of rat Kvbeta2 reductase activity – biochemical, NADPH fluorescence, primary screen (AID 622;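 active = fluorescence slope higher than the sample average by over 3 SD, cut at about -0.22 in these data, passing the limit was not always enough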;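 note: slope of raw intensity against log time taken from 70 to 1610 s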). The following applies: recombinant KvBeta, 4-cyanobenzaldehyde reduction, at 10 µM, stronger effect = higher value.
Test [5] shares this target. Nature of the test: enhancers of rat Kvbeta2 NADPH turnover – biochemical, NADPH fluorescence, primary screen (AID 623;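 active = NADPH fluorescence slope more negative than the mean of all samples by about 3 SD, 99.7% confidence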;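 note: fluorescence intensity change per second fitted from 20 to 320 s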). The following applies: Recombinant KvBeta, NADPH fluorescence decrease slope, 10 min; at 10 µM; stronger effect = lower value.
Test [6] deals with Alpha-2C adrenergic receptor (Homo sapiens) (UniProt P18825). Briefly: compounds altering alpha2C-coupled GIRK flux – cell-based, HEK293 alpha2C/GIRK1/2, thallium flux, primary screen (AID 624;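 active = fluorescence slope after compound addition differing from the mean of all screened samples at 99.7% confidence, in either direction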;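 note: slope of fluorescence ratio to pre-addition baseline per second over 15 to 24 s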). The following applies: thallium flux BTC fluorescence, at 10 µM, actives lie on both sides.
Test [7] in a line: blockers of RIG-like receptor reporter activation – cell-based, Sendai virus stimulus, luciferase, 10K MLSCN set, TLR/RLR signaling modifier project, primary screen (AID 602276).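 Note: firefly luciferase from ISG56 promoter only with Renilla not read in this screen; 0% = Sendai virus plus DMSO and 100% = medium plus DMSO without virus.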 The following applies: HEK293 RL24 IRF3 luciferase reporter, at 10 µM, stronger effect = higher value. Background: A reporter such as luciferase makes a cellular process visible.
The nature of test [8]: TLR3 IRF3 reporter activation blockers – cell-based, poly I:C stimulus, luciferase, 10K MLSCN set, primary screen (AID 602277;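 active = inhibition of the reporter signal at or above 50%; inactive = inhibition below 50%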). As to conditions: HEK293-TLR3 RL24 IRF3 luciferase reporter, at 10 µM, stronger effect = higher value.

Activity calls are given as the source filed them.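 Rule for the calls, unless noted: active = inhibition at or above 50% at 10 µM; inactive = inhibition below 50%.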

Sequence of Alpha-2C adrenergic receptor (Homo sapiens) (P18825 whole entry, looked up): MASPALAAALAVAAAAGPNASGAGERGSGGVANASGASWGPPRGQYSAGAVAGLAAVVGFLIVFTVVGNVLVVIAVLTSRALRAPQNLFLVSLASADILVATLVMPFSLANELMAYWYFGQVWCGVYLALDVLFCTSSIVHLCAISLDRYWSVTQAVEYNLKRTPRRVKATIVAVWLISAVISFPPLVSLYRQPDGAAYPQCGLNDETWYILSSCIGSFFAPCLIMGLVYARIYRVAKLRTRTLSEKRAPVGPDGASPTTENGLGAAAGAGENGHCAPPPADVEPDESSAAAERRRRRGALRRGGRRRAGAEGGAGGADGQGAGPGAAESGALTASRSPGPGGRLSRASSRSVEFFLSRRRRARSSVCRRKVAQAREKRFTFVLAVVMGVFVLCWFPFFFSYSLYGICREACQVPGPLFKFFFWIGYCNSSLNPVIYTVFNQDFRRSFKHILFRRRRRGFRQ
Sequence of Voltage-gated potassium channel subunit beta-2 (Rattus norvegicus) (P62483 whole entry, looked up): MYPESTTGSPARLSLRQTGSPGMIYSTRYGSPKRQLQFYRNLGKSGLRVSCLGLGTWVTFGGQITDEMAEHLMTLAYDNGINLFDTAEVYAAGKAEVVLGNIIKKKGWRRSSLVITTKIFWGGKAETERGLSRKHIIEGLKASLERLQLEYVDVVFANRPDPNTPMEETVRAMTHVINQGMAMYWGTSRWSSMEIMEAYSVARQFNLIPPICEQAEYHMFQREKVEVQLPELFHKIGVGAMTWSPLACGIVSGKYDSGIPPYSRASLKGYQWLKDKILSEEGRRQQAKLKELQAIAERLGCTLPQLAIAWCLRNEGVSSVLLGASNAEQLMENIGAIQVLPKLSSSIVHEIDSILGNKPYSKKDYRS

On to `Cc1cc(Cl)ccc1OCC(=O)Nn1c(C)ccc1C`, for which the cell count in test [1] came out at 480. Further, the inhibition is -4.9% (inactive) in test [1], -16.2% (inactive) in test [3], 11.6% (inactive) in test [7] and 15.5% (inactive) in test [8]. Also, the inhibition of aggregation in test [2] was -6.4% (inactive). Besides, the nuclei count in test [2] was 94.5%; in test [3] it was 136%. Moreover, the fluorescence slope in test [4] was -0.525 (inactive). In addition, the NADPH fluorescence slope in test [5] was -3.9e-05 (inactive). For the same compound, the slope in test [6] was 0.00483 (inactive).
Turning to `Cc1ccc(C(C(=O)NC2CCCCC2)N(C(=O)c2csnn2)C2CCCC2)o1` (centres undefined), the cell count in test [1] was 514. The inhibition in test [1] was -8.3% (inactive); in test [3], -68.9% (inactive); in test [7] it was 14.4% (inactive); in test [8] it was 47.6% (inactive). Further, the inhibition of aggregation in test [2] was -9.5% (inactive). For the same compound, the nuclei count was 103% in test [2] and 112% in test [3]. Moreover, in test [4], the fluorescence slope is -0.547 (inactive). In addition, in test [5], the NADPH fluorescence slope was 1.5e-05 (inactive). Further, the slope in test [6] was 0.00533 (inactive).
`CCn1nc(CC(=O)Nc2nnc(CC(=O)N3CCCCC3)s2)c2ccccc2c1=O`: the cell count in test [1] turned out to be 385. Further, the inhibition in test [1] is 0.2% (inactive); in test [3], -289% (inactive); in test [7] it was 8.15% (inactive); in test [8], 25.2% (inactive). The inhibition of aggregation in test [2] is 2.9% (inactive). Also, the nuclei count in test [2] turned out to be 104%; in test [3], 95.9%. Also, the fluorescence slope in test [4] was -0.437 (inactive). Further, the NADPH fluorescence slope in test [5] is -2.5e-05 (inactive). Further, the slope in test [6] was 0.00348 (inactive).
As for `O=C(NC1CCCCC1)n1c(=O)oc2ccc(Cl)cc21`, the cell count in test [1] worked out at 666. Besides, the inhibition in test [1] is 13.9% (inactive); in test [3] it was 23.4% (inactive); in test [7], -1.88% (inactive); in test [8], -13.8% (inactive). The inhibition of aggregation in test [2] is -4.2% (inactive). In addition, the figures for the nuclei count in test [2] and in test [3] were 103% and 107%, respectively. In addition, in test [4], the fluorescence slope is -0.622 (inactive). In addition, in test [5], the NADPH fluorescence slope is -3.6e-05 (inactive). For the same compound, the slope in test [6] is 0.00609 (inactive).
For `O=C(Nc1ccc(Cl)cc1C(=O)O)c1ccc2c(c1)C(=O)N(Cc1ccco1)C2=O`, in test [1], the cell count stood at 366. The inhibition in test [1] is 0.3% (inactive); in test [3], -34.4% (inactive); in test [7] it was 23.5% (inactive); in test [8], 28.2% (inactive). Besides, in test [2], the inhibition of aggregation was -2.8% (inactive). Also, the nuclei count in test [2] was 105%; in test [3] it was 119%. In addition, in test [4], the fluorescence slope was -0.493 (inactive). Moreover, the NADPH fluorescence slope in test [5] is -4.3e-05 (inactive). Also, the slope in test [6] was 0.00498 (inactive).
Consider `Cc1ccc2nc(NCCCN3CCOCC3)c(C=NCCCN3CCOCC3)c(=O)n2c1`, for which the cell count in test [1] is 619. Besides, the inhibition in test [1] is -9.6% (inactive); in test [3], -49.1% (inactive); in test [7] it was 14.7% (inactive); in test [8], 33.3% (inactive). For the same compound, the inhibition of aggregation in test [2] is -38.5% (inactive). Also, the results for the nuclei count in test [2] and in test [3] were 10.5% and 141%, respectively. Besides, the fluorescence slope in test [4] is -0.435 (inactive). Moreover, in test [5], the NADPH fluorescence slope was -5.9e-05 (inactive). The slope in test [6] was 0.00509 (inactive).
`CCC(CC)C(=O)Nc1cccc(C(=O)NCc2ccco2)c1`: the cell count in test [1] came out at 295. Further, the inhibition in test [1] is 2.3% (inactive); in test [3], -100% (inactive); in test [7], -5.68% (inactive); in test [8] it was -18.7% (inactive). In addition, the inhibition of aggregation in test [2] was -17.4% (inactive). Also, the nuclei count in test [2] was found to be 107%; in test [3] it was 138%. Besides, the fluorescence slope in test [4] is -0.428 (inactive). Further, the NADPH fluorescence slope in test [5] is -1.2e-05 (inactive). The slope in test [6] was 0.00559 (inactive).
Turning to `O=C(NCC1CCCO1)C1CCN(S(=O)(=O)c2cccc3cccnc23)CC1` (centres undefined), the cell count in test [1] came to 651. Also, the inhibition in test [1] is -5% (inactive); in test [3] it was -63.2% (inactive); in test [7] it was 10.7% (inactive); in test [8] it was 25.3% (inactive). In test [2], the inhibition of aggregation was 6.8% (inactive). For the same compound, the nuclei count in test [2] was 104%; in test [3] it was 114%. In addition, the fluorescence slope in test [4] was -0.516 (inactive). In addition, the NADPH fluorescence slope in test [5] was 1.4e-05 (inactive). Moreover, in test [6], the slope was 0.00614 (inactive).
With `COc1ccc(-n2c(Cc3cccn3C)nnc2SCC(=O)Nc2ccccc2)cc1`, in test [1], the cell count is 527. The inhibition in test [1] was -11.3% (inactive); in test [3], -20.6% (inactive); in test [7], 15.3% (inactive); in test [8], 36.7% (inactive). Moreover, the inhibition of aggregation in test [2] is 6.5% (inactive). For the same compound, the nuclei count in test [2] turned out to be 79.8%; in test [3], 116%. Further, the fluorescence slope in test [4] was -0.55 (inactive). In addition, in test [5], the NADPH fluorescence slope was -2.9e-05 (inactive). The slope in test [6] was 0.00572 (inactive).
As for `C=C(C)Cn1c(N2CCN(CC)CC2)nc2c1c(=O)[nH]c(=O)n2C`, the cell count in test [1] came to 441. Further, the inhibition in test [1] is 14% (inactive); in test [3], 12.3% (inactive); in test [7] it was 2.55% (inactive); in test [8], 25.8% (inactive). The inhibition of aggregation in test [2] was -6.4% (inactive). Moreover, the nuclei count in test [2] is 81.9%; in test [3], 104%. Also, the fluorescence slope in test [4] is -0.528 (inactive). Besides, in test [5], the NADPH fluorescence slope was -1.8e-05 (inactive). Also, in test [6], the slope is 0.00582 (inactive).
In the case of `CC(c1ccco1)N(Cc1ccco1)C(=O)Nc1ccccc1` (centres undefined), the cell count in test [1] came to 511. Also, the inhibition in test [1] was 1% (inactive); in test [3] it was -45.1% (inactive); in test [7], -3.9% (inactive); in test [8] it was -21.4% (inactive). Further, the inhibition of aggregation in test [2] was 13.9% (inactive). The nuclei count came to 90.3% in test [2] and 97.5% in test [3]. The fluorescence slope in test [4] is -0.574 (inactive). Besides, in test [5], the NADPH fluorescence slope is 5.2e-05 (inactive). In addition, in test [6], the slope is 0.00511 (inactive).
In the case of `Cc1c(NC(=O)CSc2nnc3sc4ccccc4n23)c(=O)n(-c2ccccc2)n1C`, the cell count in test [1] was determined as 655. Further, the inhibition is 1% (inactive) in test [1], -24.3% (inactive) in test [3], 19.4% (inactive) in test [7] and 24.6% (inactive) in test [8]. Also, the inhibition of aggregation in test [2] is 16.2% (inactive). The nuclei count in test [2] turned out to be 98.3%; in test [3] it was 101%. For the same compound, the fluorescence slope in test [4] was -0.555 (inactive). For the same compound, the NADPH fluorescence slope in test [5] is 6.7e-05 (inactive). The slope in test [6] was 0.00649 (inactive).
Regarding `CCOC(=O)N1CCC(NC(=O)c2cc(C(=O)NC3CCCC3)ccc2CO)CC1`, the cell count in test [1] was 467. Moreover, the inhibition in test [1] was 0.8% (inactive); in test [3], -14.1% (inactive); in test [7], 11.2% (inactive); in test [8] it was 32% (inactive). Besides, the inhibition of aggregation in test [2] was 14.4% (inactive). The nuclei count in test [2] was 58.4%; in test [3] it was 106%. Besides, in test [4], the fluorescence slope was -0.535 (inactive). Further, in test [5], the NADPH fluorescence slope is -5.1e-05 (inactive). The slope in test [6] was 0.00598 (inactive).
On to `CC(=O)c1cc(-c2ccc(F)cc2)n(CCC(=O)Nc2cc(C)[nH]n2)c1C`, for which the cell count in test [1] was 360. Further, the inhibition is 0% (inactive) in test [1], 0% (inactive) in test [3], 4.04% (inactive) in test [7] and 25.9% (inactive) in test [8]. Moreover, the inhibition of aggregation in test [2] was -4.1% (inactive). Further, the nuclei count worked out at 102% in test [2] and 118% in test [3]. Further, the fluorescence slope in test [4] is -0.507 (inactive). In addition, the NADPH fluorescence slope in test [5] is -3.1e-05 (inactive). Further, the slope in test [6] was 0.00525 (inactive).

The values are drawn from PubChem BioAssay.
